Hits are enriched below; roughly 32% of the tested compounds scored in any of these assays.
CYP2C9 inh – human CYP2C9 inhibition. CYP2C9 Supersomes, luciferin-H conversion, luminescence. inhibition, % at 5 µM. AID 777. P11712. 96,000 compounds, 20% hits;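 active = blocking of liver enzyme CYP2C9 beyond about 50% at 5 µM, limit read from the data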
Target sequence (P11712 whole entry, looked up): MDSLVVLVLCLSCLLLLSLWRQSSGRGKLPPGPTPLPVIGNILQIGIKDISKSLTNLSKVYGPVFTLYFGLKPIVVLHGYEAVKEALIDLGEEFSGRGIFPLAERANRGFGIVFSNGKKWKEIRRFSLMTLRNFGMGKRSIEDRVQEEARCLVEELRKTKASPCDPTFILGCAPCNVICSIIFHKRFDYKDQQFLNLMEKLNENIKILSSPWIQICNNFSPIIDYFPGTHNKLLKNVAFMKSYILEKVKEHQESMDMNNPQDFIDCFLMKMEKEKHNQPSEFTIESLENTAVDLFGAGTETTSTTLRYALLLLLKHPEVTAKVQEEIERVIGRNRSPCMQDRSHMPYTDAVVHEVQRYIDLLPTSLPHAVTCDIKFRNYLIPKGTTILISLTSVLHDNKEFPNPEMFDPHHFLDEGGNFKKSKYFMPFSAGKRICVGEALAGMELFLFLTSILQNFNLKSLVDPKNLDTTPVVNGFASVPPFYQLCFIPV
CYP2C19 activ – increases human CYP2C19 enzyme activity. recombinant CYP2C19, luciferin-H EGE luminescence; hits give high values; 0 = fully inhibited enzyme, 1 = untreated enzyme. activation factor at 5 µM. 96,000 tested, under 10 active. AID 1025;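 active = activation factor of at least 2 at 5 µM in the primary screen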
CYP2C9 act – activators of human CYP2C9 | recombinant CYP2C9, luciferin-H conversion, luminescence; hits give high values; factor 1 = untreated enzyme, 0 = blocked | 96,000 compounds, 1.4% hits | activation factor at 5 µM;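 active = activation factor of 2 or more for CYP2C9 at a 5 µM dose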
CYP2C19 inhib – human CYP2C19 inhibition | P33261 | CYP2C19 Supersomes, luciferin-H EGE luminescence, 30 min | 96,000 compounds, 21% hits | inhibition, % at 5 µM | AID 778;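 active = CYP2C19 inhibition above a set limit at 5 µM in the primary screen, cut at about 50% in these data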
PostGolgi yeast – growth inhibition of a yeast mutant, post-Golgi transport screen | post-Golgi transport phenotypic cell assay | inhibition, % at 10 µM | 98,000 compounds, 0.9% hits | AID 739;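 note: yeast cells grown in 1536-well plates; yeast grown about 18 h at 30C before absorbance read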
PostGolgi ctrl – inhibits growth of the yeast control strain | efflux-deficient yeast background strain, growth absorbance A615, 16 h | inhibition, % at 10 µM | 98,000 compounds, 5% hits | AID 738
Hits are given with their value; - = inactive; . = no result given. Cut-off read from the data, not from the text of the source, unless noted: active = inhibition above about 30%; inactive = the rest.

SMILES	CYP2C9 inh	CYP2C19 activ	CYP2C9 act	CYP2C19 inhib	PostGolgi yeast	PostGolgi ctrl
O=C(CSc1nc2ccccc2c(=O)n1NC(=O)Cc1ccccc1)NCCc1ccccc1	94	-	-	-	-	-
CC[n+]1c(P(=O)([O-])c2ccccc2)[nH]c2ccccc21	-	-	-	-	-	-
O=C(O)C1C2C=CC(C3CC23)C1C(=O)NCCc1ccccc1 (stereo not given)	-	-	-	-	-	-
Cc1noc(C)c1COC(=O)CCc1nc2ccccc2s1	-	-	-	59	-	-
CC1CCC(NC(=O)C2c3ccccc3C(=O)N2CCCN2CCOCC2)CC1 (stereo not given)	-	-	-	-	-	-
O=C(Cc1ccc(F)cc1)NCCc1ccc(F)cc1	52	-	-	65	-	-
Cc1ccc(N=C/C(C(=O)C(F)(F)F)=C(\O)c2cccs2)cc1	-	-	-	-	-	-
O=C1NC(c2ccccc2)(C(F)(F)F)C(=O)N1Cc1cccnc1 (stereo not given)	51	-	-	84	-	-
CCCCn1c(NCc2ccccc2O)nc2ccccc21	-	-	-	-	-	-
NC(=O)c1cccc(S(=O)(=O)N2CCCCC2)c1	-	-	-	-	-	-
Cc1ccc(NC(=O)CCC(=O)NNC(=O)c2cccs2)cc1C	-	-	-	-	-	-
COCCn1ccc(O)c(Cc2ccc(Cl)cc2)c1=O	-	-	-	-	-	-
COC(CNC(=O)c1cc(C(=O)c2c(-c3c(Cl)cccc3Cl)noc2C)c[nH]1)OC	-	-	-	-	-	-
C/C(=N\NC(=O)c1ccccc1O)c1c(O)cc(C)oc1=O	62	-	-	-	-	-
CC(=O)Nc1ccc(S(=O)(=O)Nc2nnc(C(C)C)s2)cc1	60	-	-	-	-	-
N#CC(c1ccc(Cl)cc1)c1nc2ccccc2nc1C(F)(F)F (stereo not given)	-	-	-	52	-	-
COc1ccc(OC)c(NC(=O)CN2C(=O)NC3(CCOc4ccccc43)C2=O)c1 (stereo not given)	-	-	-	57	-	-
CCOC(=O)C1=C(CSc2nc(-c3ccncc3)ccc2C#N)OC(N)=C(C#N)C1c1ccc(OC)cc1 (stereo not given)	94	-	-	91	-	-
O=C(NC(=S)N(CCCCO)C1CCCCC1)c1sc2ccccc2c1Cl	54	-	-	-	-	-
COCCC(=O)NC12CC3CC(CC(C3)C1)C2	-	-	-	-	-	35
Cc1ccc(-n2nnnc2-c2cnc(N3CCCC3)nc2C(F)(F)F)cc1	76	-	-	87	-	-
CCOC(=O)C1=C(N)N(c2ccccc2Oc2ccccc2)C(=O)C1	65	-	-	78	-	-
Cc1cc(C)c(OCCCCCNCCO)c(C)c1	86.9	-	-	-	-	-
CCn1c(NCc2cccs2)nc2ccccc21	-	-	-	57	-	-
CCOC(=O)c1c(NC(=O)c2nn(CC)cc2Br)c(C#N)cn1-c1ccccc1	-	-	-	75	-	-
SMILES	CYP2C9 inh	CYP2C19 activ	CYP2C9 act	CYP2C19 inhib	PostGolgi yeast	PostGolgi ctrl
Cc1ccc(/C(O)=C2/C(=O)C(=O)OC2c2ccc(Cl)cc2)cc1 (stereo not given)	-	-	-	-	-	-
CCCCCn1c(N)c(-c2nc3ccccc3s2)c2c([N+](=O)[O-])nn(C)c(=O)c21	70	-	-	-	-	-
Cc1ccc(S(=O)(=O)NC(CC(C)C)C(=O)Nc2nccs2)cc1 (stereo not given)	81	-	-	-	-	-
COc1cccc2c1OC1(C)CC2NC(=O)N1Cc1ccccc1 (stereo not given)	-	-	-	-	-	-
COc1ccc2nc(SCC(N)=O)cc(C)c2c1	-	-	-	-	-	-
COc1ccc(Cl)cc1S(=O)(=O)n1ccnc1C(C)C	-	-	-	74	-	-
COc1cc(C2C(C#N)=C(C)NC3=C2C(=O)c2ccccc23)cc(OC)c1OC (stereo not given)	98	-	-	-	-	-
Cc1cc2c(c(=O)n1C)C(Cc1ccccc1)C(C#N)=C(N)O2 (stereo not given)	-	-	-	83	-	-
O=C(Oc1ccc(Cl)c2cccnc12)c1ccco1	-	-	-	53	-	-
CCOC(=O)c1c(C)c(C(=O)N2CCCCCC2)c(C)n1C	-	-	-	-	-	-
COC(=O)C1=C(C)Nc2nnnn2C1c1ccc(Cl)cc1Cl (stereo not given)	-	-	-	56	-	-
Cc1cc2nc3c(nc2cc1C)C1(C(=O)O)CCC3(C)C1(C)C (stereo not given)	-	-	-	-	-	32
CC(C)(C)NC(=O)C1CCCN(S(=O)(=O)c2cccc3cccnc23)C1 (stereo not given)	-	-	2.7	-	-	-
CCN(CC)S(=O)(=O)c1ccc(OC)c(NC(=O)c2cc([N+](=O)[O-])ccc2Cl)c1	-	-	-	-	-	-
CC(=Nc1ccccc1C)C1=C(O)CSC1=O	-	-	-	75.3	-	-
Cc1nc2ccccc2c(=O)n1NC(=O)COc1ccccc1	-	-	-	-	.	.
COCCN(CCOC)S(=O)(=O)c1ccc(C(=O)Nc2nc(C)c(C(C)=O)s2)cc1	-	-	-	-	-	-
Cc1ccc(Nc2nc3nonc3[nH]c2=O)cc1C	58.3	-	-	-	-	-
CCCC(=O)NC(C)c1nc2ccccc2n1C (stereo not given)	-	-	-	-	-	-
COC(=O)c1ccccc1NC(=O)c1ccc(COc2ccccc2)o1	-	-	-	-	-	35.6
Cc1ccc(C)c(N2CCN(C(=O)Cn3cccc3)CC2)c1	-	-	-	-	-	-
C=CCn1c(SCC(=O)O)nnc1-c1cccc(Cl)c1	-	-	-	-	-	-
CCCn1nnc(NC(=O)c2cccc(OCC(C)C)c2)n1	-	-	-	-	-	-
CCOC(=O)c1[nH]c2ccc(C)cc2c1N=CN(CC)CC	-	-	-	-	-	-
CC(C)Cn1c(-c2cccs2)nc2ccccc21	-	-	-	-	-	-
SMILES	CYP2C9 inh	CYP2C19 activ	CYP2C9 act	CYP2C19 inhib	PostGolgi yeast	PostGolgi ctrl
COc1ccc(-n2nnnc2SCC(=O)N2CCCC2)cc1OC	-	-	-	-	-	-
C=CCSc1nnc(NC(=O)CSc2nc3ccccc3[nH]2)s1	87	-	-	62	-	-
Cn1c(=O)[nH]c(=O)c2c1nc(SCCN1CCCCC1)n2CCCc1ccccc1	-	-	-	-	-	-
Cc1ccc(C)c(C(=O)C(C)OC(=O)c2cccn2C)c1 (stereo not given)	-	-	-	-	-	-
Cc1c(C(=O)NCCc2ccc3c(c2)OCCO3)oc2ccccc12	82	-	-	86	-	-
O=C(c1cc(-c2ccccn2)nc2c(Cl)cccc12)N1CCN(C(=O)C2CCCO2)CC1 (stereo not given)	-	-	-	-	-	-

Source: PubChem (several laboratories)
